From PubChem
Only a selection was taken, and hits are over-represented in it overall.
ROC1-CUL1 inh = inhibitors of human ROC1-CUL1 ubiquitin ligase activity | in vitro K48 di-Ub FRET, acceptor:donor ratio, 45 min | inhibition, % at 10 µM | 140,000 tested, 0.6% active | AID 1347404, 2020; in the data active = inhibition above about 25%
* = called active by the depositor.

SMILES	ROC1-CUL1 inh
c1ccc(Cc2noc(-c3ccc(NCCc4cnccn4)nc3)n2)cc1	-2
CCCCCCCCCCOc1ccc(C(=O)OC2CCC(C(C)(C)C)CC2)cc1 (centres undefined)	-1
COc1cc(CNCc2nccn2C)ccc1OCC(O)CN1CCCCCC1 (centres undefined)	3
CCN(CC)C(=O)C1C(C)=Nc2nc3ccccc3n2C1c1cccc(Cl)c1 (centres undefined)	-2
COc1ccc(/C=C2\CCCC3=C2N=c2s/c(=C\c4ccc5c(c4)OCO5)c(=O)n2C3c2ccc(OC)cc2)cc1 (centres undefined)	-6
COc1ccccc1NC(=O)C1C(C)=Nc2nc(SCc3ccccc3)nn2C1c1ccncc1 (centres undefined)	-6
COc1cc(OC)c(C2C(C(=O)Nc3ccccc3)C(C)=Nc3ncnn32)cc1OC (centres undefined)	3
CC(Sc1nc(-c2ccccc2)cc(C(F)(F)F)n1)C(=O)Nc1cc(Cl)cc(Cl)c1 (centres undefined)	-4
Cc1cc(C)n(-c2ccc(NC(=O)C3CCCCN3C(=O)c3cnccn3)cc2)n1 (centres undefined)	1
C=CCOc1c(Br)cc(/C=C2\SC(=O)N(Cc3ccc(F)cc3)C2=O)cc1OCC	-2
COc1nc(Nc2ccc(OC(F)(F)Cl)cc2)nc(N2CCCCC2)n1	-8
CC(=O)Oc1cccc(/C=C2/C(=O)NN(c3ccc(F)cc3)C2=O)c1	20
CCCCCCCC1=NN2C(=N)/C(=C/c3ccc(-c4ccc(F)cc4)o3)C(=O)N=C2S1	8
COC(=O)c1cc(Br)cc(O)c1O	83*
CCOC(=O)N1CCN(Cc2ccc3c(c2)CN(C(=O)[C@@H]2C[C@H]2c2ccccc2)CCO3)CC1	1
Cc1nnc(SCC(=O)N/N=C/c2ccc(-c3ccc([N+](=O)[O-])cc3)o2)n1-c1ccccc1	2
COc1ccc(OC)c(C2C(C(=O)Nc3ccccc3OC)C(C)=Nc3c(C(=O)Nc4ccc(F)cc4)cnn32)c1 (centres undefined)	-5
O=C1CCCc2c1c1cccc3c1n2CCC3	5
Cc1nc2cc(OCc3cc(C(=O)N4CCCCCCC4)no3)ccc2s1	2
COc1ccccc1-c1n[nH]c2c1CN(C(=O)Cc1sc(C)nc1C)CC2	3
CCOC(=O)COc1c(I)cc(/C=C2/SC(=Nc3ccc(OC)cc3)NC2=O)cc1OC	7
Cc1cc(N2C(=O)c3cccc4cccc(c34)C2=O)ccc1I	-9
N=C1C(=O)Oc2ccccc2C1NC1CCCCC1 (centres undefined)	-6
COC(=O)c1c(C)sc(-c2c(-c3ccc4c(c3)OCCO4)[nH]c3c2c(=O)[nH]c(=O)n3C)c1O	27*
CC(C)OC(=O)c1cccc(NC(=O)Cn2nnc3sc4c(c3c2=O)CCCC4)c1	5
SMILES	ROC1-CUL1 inh
O=C(/C(=C/c1ccccc1)Sc1ccccc1)c1ccc([N+](=O)[O-])o1	3
O=C(O)COc1ccc(/C=C2\SC(=S)N(c3cccc(Cl)c3)C2=O)cc1	4
CCOC(=O)C1=C(C)N=c2s/c(=C/c3ccc(O)cc3)c(=O)n2C1c1cc(OC)ccc1OC (centres undefined)	-3
Cc1ccsc1/C=C1/C(=O)NC(=S)N(c2cccc(Cl)c2Cl)C1=O	54*
O=C1NC(=S)N(c2cccc(F)c2)C(=O)/C1=C/c1cccn1-c1cccc(C(F)(F)F)c1	7
NC1=N[C@H]2[C@H](CS(=O)[C@H]2CCCCC(=O)O)N1 (some centres undefined)	2
Cc1ccc(N2NC(=O)/C(=C/c3cc4c(cc3Cl)OCO4)C2=O)cc1C	65*
Cc1occc1C(=O)N1CCC(C2CCN(Cc3ccc(Cl)cc3)C2)CC1 (centres undefined)	-6
COC(=O)c1ccccc1-n1c(C)cc(/C=C2\C(=O)NC(=S)N(c3ccc(OC)cc3)C2=O)c1C	6
COC(=O)c1ccc(C(=O)OC)c(NC(=O)c2ccc(Br)cc2)c1	-9
Cc1ccc(C(=O)NC(=S)N2CCN(c3cc(Cl)ccc3C)CC2)cc1	7
COC(=O)c1c(NC(NC(=O)c2cccnc2)(C(F)(F)F)C(F)(F)F)sc2c1CCCCC2	-1
CCOc1cc(CNc2ccc(O)cc2)cc(Cl)c1OCc1ccc(Cl)cc1	86*
COC(=O)COc1ccc2c(=O)c(Oc3ccccc3)c(C)oc2c1	-6
OC(COc1cccc(CNC2Cc3ccccc3C2)c1)CN1CCOCC1 (centres undefined)	-2
Oc1cc(-n2cccn2)c(O)c2ccccc12	42*
CN1C(=O)N(C)C2(O)c3ccccc3C(=O)C12O (centres undefined)	-8
O=C1NC(=S)N(c2cccc(Br)c2)C(=O)/C1=C/c1ccccc1O	-8
Cc1ccc2c(c1)C(=O)C(C(c1ccc(Cl)cc1Cl)C1C(=O)Oc3ccc(C)cc3C1=O)C(=O)O2 (centres undefined)	56*
CCN1CC=C2C(C#N)C(=N)C(C#N)(C#N)C(c3ccc(SC)cc3)C2C1 (centres undefined)	68*
CC(CCc1nc2ccccc2o1)C1CCC2C3CC[C@@H]4CC(OCCC(=O)O)CC[C@]4(C)C3CC[C@]12C (some centres undefined)	40*
Cc1ccc(-c2c(C#N)cnc3c(-c4ccccc4)c(C)nn23)cc1	1
COc1ccc(C2CC(c3ccccc3)=Nc3nc(NC(=O)/C=C/c4ccccc4)nn32)cc1 (centres undefined)	5
Cc1ccc(S(=O)(=O)N2CCC(C(N)=O)CC2)cc1C	7
COCCN1C(=O)CC(CC(=O)NCCc2ccc(OC)c(OC)c2)(c2ccccc2C)C1=O (centres undefined)	2
SMILES	ROC1-CUL1 inh
CCCOC(=O)c1cc(-c2ccc(/C=C3/C(=O)NN(c4ccc(CC)cc4)C3=O)o2)ccc1Cl	11
CN(CCc1ccccn1)C(=O)CCC1CCCN(C(=O)Cc2cccs2)C1 (centres undefined)	3
Cc1cc(/C=C2\C(=O)NC(=S)N(c3ccc(Cl)cc3)C2=O)c(C)n1-c1sc2c(c1C(=O)Nc1ccccc1)CCCC2	41*
CCOC(=O)CC1COCCN1Cc1cn[nH]c1-c1cc2ccccc2o1 (centres undefined)	-3
O=C(CSc1nc2sc3c(c2c(=O)n1-c1ccc(F)cc1)CCCC3)N1CCOCC1	-7
CC1CCCN(C(=O)c2coc(COc3ccc4ncccc4c3)n2)C1 (centres undefined)	11
CN1C(=O)C(O)(CC(=O)c2ccc(Cl)s2)c2ccccc21 (centres undefined)	1
O=C(O)CC(=O)Nc1ccc(F)c(Cl)c1	6
Cn1ncc(N2CCC(CNC(=O)c3cc4ccccc4[nH]3)C2)cc1=O (centres undefined)	2
COc1ccc(CCNC(=S)S)cc1OC	99*
O=C(O)C(Cc1ccccc1)NS(=O)(=O)c1cccs1 (centres undefined)	-1
CCOc1cc(/C=C2\C(=O)NC(=S)N(c3ccc(Br)cc3)C2=O)cc(Br)c1O	7
O=C(CC1=CCCCC1)N1CCc2[nH]nc(-c3cccc(F)c3)c2C1	9
O=C(/C=C/c1ccco1)CCN1CCCCC1	16
O=C(c1sc2cccc(F)c2c1Cl)N1CCN(c2ccccn2)CC1	12
O=C(CN1CCN(c2cc(Cl)cc3ncccc23)CC1)c1ccc(O)c(O)c1	84*
O=C1NN(c2cccc(F)c2)C(=O)/C1=C/c1ccc(-c2ccc(Cl)cc2)o1	5
CCCCC1C(=O)N=C2CC(c3ccccc3)CC(=O)C2C1=O (centres undefined)	28*
